SMILES strings stand for the structures. Among all 420,000 compounds or so, about 64,000 (15%) were called active. About 27% were inconclusive and are not listed. Calls come from the whole dose curve; as a rule, active = well fitted inhibition curve with a large enough effect; inconclusive = small, poorly fitted or top-dose-only effect; inactive = flat fitted curve, though single readings scatter. These entries were drawn from the full list. Where a call stands in place of a potency, no number is given.
Potency is the fitted concentration of half-maximal effect.

This experiment is described as follows: qHTS for Inhibitors of human tyrosyl-DNA phosphodiesterase 1 (TDP1): qHTS in cells in absence of CPT. Note: nearly all actives have a fitted effect of over 55% in size. The conditions noted are these: DT40 Tdp1-/- hTDP1 cells, no CPT, ATP luminescence, 48 h; activity change, negative = growth inhibition: at 46.2 µM (top of the series). In short, it runs like this:
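Readout: luminescence from CellTiter-Glo after 30 min in the dark at RT. Cells: DT40 Tdp1-/- with stable hTDP1, 400/well. Exposure: compounds alone, ≥48 hr, 37 °C.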
Take `O=C(Nc1ccccc1)c1ccc2c(c1)OCCCO2`: the Potency entry is “inactive”.
`COc1ccc(OC)c(S(=O)(=O)n2c([N+](=O)[O-])cnc2C)c1`: the Potency result is “inactive”.
To `COC(=O)C1=C(Nc2ccc(OC)cc2)C=C(C)C(C(=O)OC)C1c1ccc(C)cc1` (stereo not given) belongs 16.4 µM (active); to `Cn1c(=O)n(C)c(=O)n(CC(=O)N2CCCCC2)c1=O`, “inactive”; to `COc1ccc(C(=O)Nc2cc(C)ccc2NC(=O)COc2ccccc2)cc1`, “inactive”.
As for `CCOCCn1c(C(C)C)nc2ccccc21`, the entry is “inactive”.
As for `CCOc1ccc(NC(=S)N2CCC(N(C)CC3CCCO3)CC2)cc1` (stereo not given), the entry is “inactive”.
With `COc1ccc(N2CCN(C(=O)COC(=O)c3cccc(S(=O)(=O)Nc4ccccc4OC)c3)CC2)cc1`, the Potency is 20.6 µM (active).
As for `Cc1ccc(-n2c(SCC(=O)Nc3ccc4c(c3)OCO4)nnc2-c2ccoc2C)cc1`, the entry is “inactive”; as for `CC(C)(C)n1nnnc1C(c1ccc(Cl)cc1)N1CCSCC1` (stereo not given), “inactive”.
To `CCc1ccc(CN(C)C(=O)CCc2nnc(-c3ccc(-c4ccccc4)cc3)o2)nc1` belongs 11.6 µM (active); to `c1ccc2[nH]c(NCCN3CCOCC3)nc2c1`, “inactive”; to `COc1cccc(CN2CCN(Cc3ccc4cccc(F)c4n3)CC2CCO)c1` (stereo not given), “inactive”.
As for `O=C(CSc1ccc(-c2ccc(-n3cccn3)cc2)nn1)Nc1ccc([N+](=O)[O-])cc1`, the entry is “inactive”; as for `COc1ccc(C(=O)Nc2nonc2-c2ccc(OC)c(OC)c2)cc1Cl`, 23.1 µM (active).
For `CCn1c(=O)cc(O)c2ccccc21`, the Potency result is “inactive”.
As for `CCOc1ccc(NS(=O)(=O)c2ccc(Cl)c(C(=O)N(C)Cc3cccnc3)c2)cc1`, the entry is “inactive”; as for `CCOc1ccc(N(CC(=O)Nc2cccc(OC)c2)S(C)(=O)=O)cc1`, “inactive”.
As for `CCCc1cc(C(=O)Nc2ccc(Cl)cn2)cs1`, the entry is “inactive”.
To `Cc1cc2c(cc1C)NC1(C[C@H]3CCC(=O)N4CC[C@@H](C1)[C@@H]34)C(=NC(C)(C)CC(C)(C)C)N2` (stereo not given in full) belongs 20 µM (active); to `O=C(CSc1ccc(-c2ccc(F)cc2)nn1)Nc1ccc2c(c1)OCCO2`, “inactive”.
On to `N#Cc1nc(/C=C/c2ccc(F)cc2)oc1NC1CCCCC1`, for which the Potency entry was “inactive”.
To `Cc1cc(C)n(S(=O)(=O)c2cccc([N+](=O)[O-])c2)n1` belongs “inactive”; to `COc1ccc(CC(=O)Nc2ccc3c(c2)CCC3)cc1S(=O)(=O)N1CCOCC1`, “inactive”; to `COc1cc(/C=C/C(=O)O)cc(S(=O)(=O)Nc2ccccc2SC)c1OC`, “inactive”.
To `O=C(Cn1cc(C(=O)C2CC2)c2ccccc21)Nc1ccccc1Cl` belongs “inactive”; to `Cc1ccccc1NC(=O)c1c(NC(=O)c2ccccc2F)sc2c1CCC(C)C2` (stereo not given), “inactive”.
Regarding `Cc1ccc(NC(=O)CSc2nnc(-c3cnccn3)n2Cc2ccco2)cc1C`, the Potency result was “inactive”.
To `COc1ccc(N2CCN(S(=O)(=O)c3cc(Br)cnc3N)CC2)cc1` belongs “inactive”; to `CCOC(=O)c1cc(C(C)C)sc1NC(=O)COC(=O)c1nccnc1N`, “inactive”; to `Cc1ccccc1NC(=O)CSc1ccc2nnc(-c3ccccn3)n2n1`, “inactive”.
As to `Cc1ccc(/C=N/NC(=O)c2sccc2OCc2ccc(F)cc2)cc1`, the Potency was 18.4 µM (active).
To `CC1CCC2(CC1)NC(=O)N(CC(=O)c1ccc3c(c1)OCO3)C2=O` (stereo not given) belongs “inactive”; to `CCOc1ccc(S(=O)(=O)n2ccnc2)c2ccccc12`, “inactive”.
Regarding `C[C@H]1COC(=O)[C@H](CC(=O)OC(C)(C)C)C/C=C\C[C@@H](CC(=O)N[C@H](CO)Cc2ccccc2)C(=O)N1`, the Potency was 14.6 µM (active).
With `O=C(CSc1nnc(-c2cccnc2)n1CCc1ccccc1)NCc1ccccc1`, the Potency entry is “inactive”.
As for `N#Cc1ccc(C2=CC(=O)C[C@H](c3ccc(Cl)cc3)C2)cc1`, the figure is 14.6 µM (active); as for `Cc1cc(C)cc(OCC(=O)NC(C)c2ccccc2)c1` (stereo not given), “inactive”; as for `COc1cc(C(c2c(NC(=O)c3ccco3)sc(C)c2C)N2CCOCC2)cc(OC)c1OC` (stereo not given), 29.1 µM (active).
As to `COc1ccc(S(=O)(=O)Nc2ccc(S(=O)(=O)N3CCCCC3)cc2)cc1OC`, the Potency entry is “inactive”.
As for `CS(=O)(=O)N1CCC2(CC1)CN(Cc1ccccc1)C2`, the entry is “inactive”; as for `O=C1c2ccccc2C(=O)N1c1ccc(S(=O)(=O)N2CCOCC2)c2ccccc12`, “inactive”; as for `Cc1cc2c(c(=O)n1Cc1ccco1)C(c1ccccc1)C(C#N)=C(N)O2` (stereo not given), “inactive”.
As for `Clc1cc(NC2CCCCC2)ncn1`, the entry is “inactive”; as for `Nc1nc(SCC(=O)Nc2ccc(Cl)c([N+](=O)[O-])c2)n[nH]1`, “inactive”; as for `O=C1CC(c2ccccc2)C(=O)N1c1cccc(O)c1` (stereo not given), “inactive”.
In the case of `O=C(NC(=O)c1ccc(Cl)c(Cl)c1)OC1CCS(=O)(=O)C1` (stereo not given), the Potency result was “inactive”.
Take `O=C(O)CCC(=O)N(Cc1ccco1)c1nc(-c2ccccc2)cs1`: the Potency result is “inactive”.
Regarding `CN(C)C=NC(=O)c1cccn1-c1ncc(C(F)(F)F)cc1Cl`, the Potency entry is “inactive”.
`CCOC(=O)[C@H](CCc1ccccc1)N[C@@H](C)C(=O)N1CC2(C[C@H]1C(=O)O)SCCS2`: the Potency entry is “inactive”.
To `COc1cc2c(cc1O)C(SC)=NC(C)(C)C2` belongs 29.1 µM (active); to `CC(=O)NC(C)(C)C1CC=C(C)/C(=N\O)C1` (stereo not given), “inactive”; to `CCOc1cc(NC(=O)c2ccco2)c(OCC)cc1NC(=O)COc1ccccc1`, 4.61 µM (active).
Consider `Oc1ccc(N=Nc2nccs2)c(O)c1`, for which the Potency was 20.6 µM (active).
As to `Cc1nc(SCC(=O)Nc2ccc(C(=O)O)cc2)n[nH]1`, the Potency result is “inactive”.
To `COC(=O)c1c(-c2ccc(C)cc2)csc1N` belongs “inactive”; to `COc1ccc2c(c1)CCc1cnc(-n3ncc(C(=O)NCCN4CCOCC4)c3C)nc1-2`, “inactive”.
To `COc1ccccc1NS(=O)(=O)c1ccc(C(=O)N2CCN(c3ccccc3O)CC2)cc1` belongs 16.4 µM (active); to `C=CCNC(=O)CC12CC3CC(C1)CC(CC(=O)NCC=C)(C3)C2`, “inactive”.
Take `CCN(CC)c1ccc(/C=N/NC(=O)c2cnccn2)c(O)c1`: the Potency is 4.11 µM (active).
For the molecule `CCOc1ccccc1NC(=O)Cc1cccs1`, the Potency result is “inactive”.
To `COc1ccc(C(CNC(=O)c2ccc(S(=O)(=O)Nc3ccccc3F)cc2)N(C)C)cc1` (stereo not given) belongs “inactive”.
For `CCOC(=O)c1ccccc1OC(=O)Oc1ccccc1C(=O)OCC`, the Potency result is “inactive”.
To `Cc1ccc(CCC(=O)Nc2ncc(Cc3cc(Cl)ccc3Cl)s2)o1` belongs 0.58 µM (active); to `CC1=NNC(=O)C1CCC(=O)N/N=C(\C)c1ccc(Cl)cc1` (stereo not given), “inactive”.
Consider `COC(C[C@H](O)CC(=O)COCc1ccccc1)OC`, for which the Potency entry was “inactive”.
As for `O=C(COC(=O)c1cc[n+]([O-])cc1)Nc1ccc(Cl)c(C(F)(F)F)c1`, the entry is “inactive”; as for `Cc1ccnc(NC(=O)c2ccco2)n1`, “inactive”; as for `CCOC(=O)N1CCN(C(=O)c2ccc3nc4cc(Cl)ccc4c(=O)n3c2)CC1`, “inactive”.
As for `CCOC(=O)c1ccccc1CN1C(=O)c2ccccc2S1(=O)=O`, the entry is “inactive”.
To `CCO/C([O-])=N/c1c[n+](N2CCOCC2)no1` belongs “inactive”.
In the case of `COc1ccc(NC(=O)CSc2nnc(Cc3ccccc3)c(=O)n2N)cc1`, the Potency entry was “inactive”.
As for `COc1ccc(S(=O)(=O)Nc2ccc3cn[nH]c3c2)cc1[N+](=O)[O-]`, the entry is “inactive”.
As to `COc1ccccc1N1CCN(/N=C\C(Br)=C\c2ccccc2)CC1`, the Potency was 7.31 µM (active).
To `CC1CCN(Cc2nc(-c3ccc(Cl)cc3)no2)CC1` belongs “inactive”; to `CCOc1ccc(NC(=O)N(CC(C)C)CC(C)C)cc1`, “inactive”.
As for `O=C(O)c1ccc(/C=N/NC(=O)c2ccc(Br)cc2)cc1`, the entry is “inactive”.
To `O=C(COC(=O)C1CCN(S(=O)(=O)c2ccc3c(c2)OCCO3)CC1)Nc1ccccc1OC(F)F` belongs “inactive”; to `Cn1sc(NC(=O)c2ccccc2)nc1=O`, “inactive”; to `CCOC(=O)c1sc(=S)n2c1[nH]c(=O)c1ccc(C(=O)OC)cc12`, 5.8 µM (active).
Consider `Cn1c(=O)c2[nH]c(NCC3CCCO3)nc2n(-c2ccccc2)c1=O` (stereo not given), for which the Potency entry is “inactive”.
As for `CN(C)C(=O)c1ccc(NC(=O)COC(=O)c2cc3c(s2)CCCCC3)cc1`, the entry is “inactive”; as for `Cc1ccc(CN2CCCn3nc(C(=O)NCc4ccccc4Cl)cc3C2=O)cc1`, 25.9 µM (active).
To `COCCN1Cc2cccc(C(=O)Nc3ccccc3OC)c2C1=O` belongs “inactive”; to `O=C(CN1C(=O)c2ccccc2S1(=O)=O)N1CCc2ccccc21`, “inactive”.
To `Cc1nn(C)cc1C(=O)c1ccccc1` belongs “inactive”; to `CC(C)NC(=O)NCCCCCCS(C)=O` (stereo not given), “inactive”.
Turning to `O=C(O)Cc1ccc(NCc2ccccc2Cl)cc1`, the Potency entry is “inactive”.
As to `O=C(NCc1ccncc1)c1ccc(NS(=O)(=O)c2cccc([N+](=O)[O-])c2)cc1`, the Potency entry was “inactive”.
As for `Cc1ccn2cc(-c3nonc3C)cc2c1`, the entry is “inactive”; as for `O=C(CCCN1C(=O)c2ccccc2C1=O)Oc1ccc(Cl)cc1`, “inactive”.
As for `Cc1ccc(Cl)cc1NC(=O)C1CCCN(c2cnccn2)C1` (stereo not given), the entry is “inactive”; as for `Cc1cccnc1NC(=O)c1cccc(S(=O)(=O)N2CCN(c3ccc(F)cc3)CC2)c1`, 16.4 µM (active); as for `COCCOC(=O)c1[nH]c2c(c1C)C(=O)CC(c1ccc(OC)cc1)C2` (stereo not given), “inactive”.
To `COc1ccc2[nH]c(=O)c(CN(Cc3nnnn3CCc3ccccc3)CC3CCCO3)cc2c1` (stereo not given) belongs 9.2 µM (active); to `CCOc1ccccc1NC(=O)Nc1cc(OC)ccc1OC`, “inactive”; to `CC(C)(O)C#Cc1ccc(CNC[C@H]2O[C@@H](n3cnc4c(=O)[nH]c(N)nc43)[C@H](O)[C@@H]2O)s1`, “inactive”.
For `COCCn1c(C)cc(C(=O)COC(=O)CNC(=O)c2ccco2)c1C`, the Potency result is “inactive”.
As for `CCC(=O)Oc1cccc(C(=O)Nc2ccc(-c3nnc(-c4ccco4)o3)cc2)c1`, the figure is 5.8 µM (active); as for `O=C(C1CCN(C2CCN(Cc3ccc4cc(F)ccc4n3)CC2)CC1)N1CCCC1`, “inactive”; as for `COCCNC(=S)N(CCc1c(C)[nH]c2ccc(C)cc12)Cc1cccnc1`, “inactive”.
As for `CN(CC(=O)NCc1ccc(Cl)cc1)S(=O)(=O)c1cccs1`, the entry is “inactive”; as for `COc1ccc(-c2nc3ccccc3n2CCC(C)C)cc1OC`, 25.9 µM (active).
With `CCCCOc1ccc(C(=O)NCC(=O)OCC(=O)c2c(N)n(C)c(=O)n(C)c2=O)cc1`, the Potency entry is “inactive”.
To `O=C(O)C1C2C=CC(C2)C1C(=O)NCc1ccccc1` (stereo not given) belongs “inactive”.
